Here are results for 21 compounds from PubChem BioAssay (NCATS).

Assay [1] in a line: Quantitative High-Throughput drug screen in 47 multiple myeloma cell lines against the NCATS MIPE library collection: Karpas620_DSMZ cell viability assay (AID 1918959). Further: nearly all actives have a fitted effect of over 30% in size. The procedure, abridged: (§1)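 Luminescent ATP measurement with CellTiter-Glo gives viability, scaled between DMSO-only wells (100%) and media-only wells (0%). Cells, 500 per well, faced library compounds for 48 hours at 37C.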

A short description of assay [2]: Quantitative High-Throughput drug screen in 47 multiple myeloma cell lines against the NCATS MIPE library collection: KMM1_JCRB cell viability assay (AID 1918960). Further: nearly all actives have a fitted effect of over 30% in size. The procedure, abridged: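 Luminescence from CellTiter-Glo, taken after 5 min at room temperature, reports cellular ATP as viability. Cells (500 per well) had been treated 48 h at 37 °C with MIPE 4.0 compounds, scaled between DMSO and medium-only controls.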

The nature of assay [3]: Quantitative High-Throughput drug screen in 47 multiple myeloma cell lines against the NCATS MIPE library collection: Karpas417_ECACC cell viability assay (AID 1918961). Conditions: Karpas417 myeloma viability, CellTiter-Glo ATP luminescence, 48 h; viability (% of DMSO): at 45.8 µM (top of the series). The procedure, abridged:
(§2)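 Steps: seed 500 cells per well; pin-transfer MIPE 4.0 library; incubate 48 h at 37C, 5% CO2, humidified; add CellTiter-Glo, 5 min room temperature; read luminescence.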
In general terms: ATP-based viability assays read luminescence as a measure of living cells.

A short description of assay [4]: Quantitative High-Throughput drug screen in 47 multiple myeloma cell lines against the NCATS MIPE library collection: KHM11_PLB cell viability assay (AID 1918962). Further: nearly all actives have a fitted effect of over 35% in size. The procedure, abridged:
as §1

The nature of assay [5]: Quantitative High-Throughput drug screen in 47 multiple myeloma cell lines against the NCATS MIPE library collection: JIM1_ECACC cell viability assay (AID 1918964). The procedure, abridged: (§3)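 Approved and investigational drugs from MIPE 4.0 were added by pin tool to 500 cells per well. After 48 hours at 37C, ATP-based CellTiter-Glo luminescence indicated remaining viability.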

Assay [6] can be described thus: Quantitative High-Throughput drug screen in 47 multiple myeloma cell lines against the NCATS MIPE library collection: INA6_PLB cell viability assay (AID 1918965; further: nearly all actives have a fitted effect of over 55% in size). The procedure, abridged: as §2
Assay [7] is described as follows: Quantitative High-Throughput drug screen in 47 multiple myeloma cell lines against the NCATS MIPE library collection: JJN3_DSMZ cell viability assay (AID 1918966; further: nearly all actives have a fitted effect of over 50% in size). The procedure, abridged:
as §3

Assay [8] is described as follows: Quantitative High-Throughput drug screen in 47 multiple myeloma cell lines against the NCATS MIPE library collection: H1112_PLB cell viability assay (AID 1918967; further: nearly all actives have a fitted effect of over 30% in size). The procedure, abridged:
as §3

Assay [9] is described as follows: Quantitative High-Throughput drug screen in 47 multiple myeloma cell lines against the NCATS MIPE library collection: Karpas25_ECACC cell viability assay (AID 1918968; further: nearly all actives have a fitted effect of over 35% in size). The procedure, abridged: as §3
The nature of assay [10]: Quantitative High-Throughput drug screen in 47 multiple myeloma cell lines against the NCATS MIPE library collection: JIM3_ECACC cell viability assay (AID 1918963; further: nearly all actives have a fitted effect of over 35% in size). The procedure, abridged: as §1

Inconclusive results are not listed. Active and inactive are the calls of the source. The call rests on the fitted dose curve; in most records, active means well fitted curve in the direction sought with a large enough effect; inconclusive means small, poorly fitted or top-dose-only effect, or another doubt; inactive means no such curve, though single readings can be large; an effect the other way counts as inactive or inconclusive.
Potency means the concentration at half of the fitted maximal effect.

Regarding `O=C(Nc1ccc([N+](=O)[O-])cc1Cl)c1cc(Cl)ccc1O`, the Potency was 0.935 µM (active) in [1]; 0.235 µM (active) in assay [2]; 0.59 µM (active) in assay [3]; 1.32 µM (active) in assay [4]; 1.05 µM (active) in assay [5]; 0.935 µM (active) in assay [6]. The values for the Potency in assay [7], in assay [8] and in assay [9] were 1.87 µM (active), 1.32 µM (active) and 0.332 µM (active), respectively.

For the compound `NC(=O)OCC(COC(N)=O)c1ccccc1`, the Potency entry in assay [1], in assay [2], in assay [4], in assay [6] and in [8] was “inactive” throughout.

On to `CS(=O)(=O)CCNCc1ccc(-c2ccc3ncnc(Nc4ccc(OCc5cccc(F)c5)c(Cl)c4)c3c2)o1`, for which the Potency in assay [1] is 18.7 µM (active); in assay [2], 13.2 µM (active); in [3], 6.62 µM (active); in [4] it was 4.69 µM (active); in assay [5] it was 6.62 µM (active); in assay [6], 3.32 µM (active). Also, the Potency in assay [8] is 0.0743 µM (active); in assay [9] it was 0.372 µM (active).

As to `COc1nc(C)nc(Cl)c1NC1=NCCN1`, the Potency entry in assay [1], in assay [4] and in assay [5] was “inactive” in each case. Further, the figures for the Potency in assay [8] and in assay [9] were 7.43 µM (active) and 9.35 µM (active), respectively.

Turning to `COc1cc2nc(N3CCN(C(=O)c4ccco4)CC3)nc(N)c2cc1OC`, the Potency in assay [1] was 5.26 µM (active); in assay [2], 9.35 µM (active); in [4], 10.5 µM (active); in [6] it was 8.33 µM (active); in assay [8], 16.6 µM (active); in [9], 7.43 µM (active).

As to `COc1ccc2c(c1)c(CC(=O)O)c(C)n2C(=O)c1ccc(Cl)cc1`, the Potency entry in assay [1], in [2] and in [10] was “inactive” throughout. Further, the Potency in assay [6] was 16.6 µM (active); in assay [9], 20.9 µM (active).

For the compound `NC(=O)NO`, the Potency is 3.72 µM (active) in assay [1]; 0.235 µM (active) in [2]; 1.48 µM (active) in [3]; 2.96 µM (active) in [4]; 1.66 µM (active) in assay [5]; 0.166 µM (active) in [6]. The values for the Potency in assay [7], in assay [8] and in assay [9] were 2.35 µM (active), 2.96 µM (active) and 0.166 µM (active), respectively.

For `CCOC(=O)C(C)(C)Oc1ccc(Cl)cc1`, the Potency result in assay [1], in assay [2], in [4], in assay [6] and in assay [7] was “inactive” throughout. For the same compound, the Potency in [9] is 0.662 µM (active).

On to `COC(=O)Nc1nc2ccc(C(=O)c3cccs3)cc2[nH]1`, for which the Potency is 0.0017 µM (active) in assay [1]; 0.001 µM (active) in assay [2]; 0.001 µM (active) in assay [10]; 0.001 µM (active) in [5]; 0.001 µM (active) in [6]; 0.0132 µM (active) in assay [8].

As to `CN(C)CCCN1c2ccccc2CCc2ccc(Cl)cc21`, the Potency in assay [1] is 16.6 µM (active); in [2], 11.8 µM (active); in assay [4], 3.32 µM (active); in assay [10] it was 4.69 µM (active); in [5], 9.35 µM (active); in assay [8] it was 0.833 µM (active). Further, the Potency in [9] is 0.743 µM (active).

In the case of `O=C(c1ccc(OCCN2CCCCC2)cc1)c1c(-c2ccc(O)cc2)sc2cc(O)ccc12`, the Potency in [1] is 26.4 µM (active); in assay [2], 20.9 µM (active); in assay [3] it was 18.7 µM (active); in assay [5], 37.2 µM (active); in assay [6], 18.7 µM (active); in assay [7] it was 20.9 µM (active).

Take `COc1ccccc1N1CCN(CC(O)COc2cccc3ccccc23)CC1` (stereo unspecified): the Potency entry in [1], in [2] and in assay [7] was “inactive” each time. Further, the Potency in [10] is 5.26 µM (active); in assay [8], 16.6 µM (active); in [9], 11.8 µM (active).

Take `COc1cc2c(c(OC)c1OC)-c1ccc(OC)c(=O)cc1[C@@H](NC(C)=O)CC2`: the Potency entry in assay [1], in [2], in assay [10], in assay [5], in [6] and in assay [9] was “inactive” throughout. Also, the Potency in assay [3] is 0.0033 µM (active).

Turning to `CN1CCN(CCCN2c3ccccc3Sc3ccc(Cl)cc32)CC1`, the Potency in assay [1] was 4.18 µM (active); in assay [2], 16.6 µM (active); in assay [3] it was 0.132 µM (active); in assay [10], 23.5 µM (active); in assay [5] it was 3.32 µM (active); in assay [6] it was 14.8 µM (active). Also, the values for the Potency in assay [7], in assay [8] and in assay [9] were 18.7 µM (active), 20.9 µM (active) and 5.26 µM (active), respectively.

With `CC12CC3CC(C)(C1)CC(N)(C3)C2`, the Potency entry in assay [1], in [3] and in [5] was “inactive” in each case. The Potency in assay [6] and in assay [9] was 20.9 µM (active) each time.

In the case of `CC#C[C@]1(O)CC[C@H]2[C@@H]3CCC4=CC(=O)CCC4=C3[C@@H](c3ccc(N(C)C)cc3)C[C@@]21C`, the Potency is 0.662 µM (active) in [1]; 1.05 µM (active) in assay [2]; 0.526 µM (active) in [3]; 1.87 µM (active) in assay [4]; 0.526 µM (active) in assay [5]; 0.662 µM (active) in assay [6]. The Potency in [7] was 1.48 µM (active); in assay [8], 0.743 µM (active); in assay [9] it was 0.372 µM (active).

For the compound `Nc1ccn([C@H]2CC[C@@H](CO)O2)c(=O)n1`, the Potency result in assay [1], in assay [2], in assay [3] and in assay [8] was “inactive” throughout.

On to `Cc1ccc(-c2cc(C(F)(F)F)nn2-c2ccc(S(N)(=O)=O)cc2)cc1`, for which the Potency entry in assay [1], in assay [2] and in [4] was “inactive” throughout.

As to `CC1(CN2CCC(n3c(=O)[nH]c4ccccc43)CC2)OCc2ccccc2-n2cccc21` (stereo unspecified), the Potency entry in [1], in [2], in assay [4] and in [10] was “inactive” throughout. For the same compound, the results for the Potency in [6], in assay [8] and in assay [9] were 14.8 µM (active), 8.33 µM (active) and 13.2 µM (active), respectively.

Consider `C[C@@H]1CC(=O)NN=C1c1ccc(NN=C(C#N)C#N)cc1`, for which the Potency entry in assay [1], in assay [2] and in assay [5] was “inactive” each time. Besides, the Potency is 20.9 µM (active) in assay [10]; 18.7 µM (active) in assay [6]; 20.9 µM (active) in assay [7]; 20.9 µM (active) in [8]; 18.7 µM (active) in [9].

For the compound `N[C@@H](Cc1c[nH]c2ccc(O)cc12)C(=O)O`, the Potency entry in assay [1], in [4], in [5], in assay [6] and in assay [8] was “inactive” each time. Besides, in [2], the Potency was 18.7 µM (active).
